Measured values published in PubChem BioAssay AID602289 (National Center for Advancing Translational Sciences (NCATS), 2012).
Screen size: about 2,400 compounds; about 40 (2%) were called active. Not shown: some 1% with an inconclusive outcome.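 How the source made its calls: active means inhibition at or above 60%; inconclusive means inhibition from 0% up to below 60%; inactive means no inhibition observed.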 What follows is part of a selection rich in actives, with near analogues and random picks from the rest.

Experiment: qHTS Assay for Small Molecule Inhibitors of Mitochondrial Division or Activators of Mitochondrial Fusion: Hit Validation in Malachite Green Assay;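 on inhibition: plate controls were DMSO wells with GTPase for no effect and protein-free buffer wells for full effect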
Conditions: purified GTPase, malachite green phosphate release, A650; stronger effect = higher value
Outline: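 Compound preincubated 10 min with protein (final 0.6 uM) in Hepes/Pipes pH 7.0 buffer containing 5 mM MgCl2 and 150 mM NaCl; GTP added to 100 uM final and hydrolysed 90 min at 30 C. EDTA-quenched Pi measured with malachite green against phosphate standards.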

Row | Compound | inhibition
1 | CC(Oc1cccc(Cl)c1)C(=O)Nc1cc(Cl)ccc1N1CCOCC1 (stereo not drawn) | inactive
2 | Cc1ccc(NCc2n[nH]c(=S)n2-c2cccc(Cl)c2)cc1 | inactive
3 | COc1cccc(NC(=O)CN(C)C(=O)c2sc3cc(Cl)ccc3c2Cl)c1 | inactive
4 | Cc1ccc(-c2nnc(NC(=O)c3ccco3)o2)c(C)c1 | 74.4% (active)
5 | COc1ccc(Cl)cc1NC(=O)CN(C)C(=O)c1cc2c(F)cccc2s1 | inactive
6 | O=C1N=C(N2CCN(c3ccccc3)CC2)S/C1=C/c1cccs1 | inactive
7 | CCC(C)N1C(=O)S/C(=C/c2ccc(N3CCOCC3)cc2C)C1=O (stereo not drawn) | inactive
8 | Cc1cc(=O)oc2c(C(=O)/C=C\c3cccs3)c(O)ccc12 | inactive
9 | CN(CCOc1ccccc1)CC(=O)Nc1ccc([N+](=O)[O-])cc1Cl | inactive
10 | CCc1ccccc1N(CC(=O)NCCc1ccccc1)C(=O)CCC(=O)Nc1ccccn1 | inactive
11 | COc1ccc(-c2nnc(NC(=O)c3ccc(F)cc3)o2)cc1 | 63.4% (active)
12 | O=C(Nc1ccccc1O)c1c(O)c2c([nH]c1=O)CCCC2 | inactive
13 | O=C(Nc1ccc(Cl)c(-c2nc3ccccc3[nH]2)c1)c1ccc2c(c1)OCO2 | inactive
14 | Cc1c(Cl)c([N+](=O)[O-])nn1Cc1ccc(C(=O)Nc2ccc(Cl)cn2)o1 | inactive
15 | O=C(Oc1c(Cl)cc(Cl)c2cccnc12)c1ccco1 | 67.8% (active)
16 | Cc1ccc(-n2nnnc2SCC(=O)c2cc(C)n(-c3cc(C)on3)c2C)c(C)c1 | inactive
17 | COc1ccc(-c2cc(=O)oc3c(C)c(OC(C)C(C)=O)ccc23)cc1 (stereo not drawn) | inactive

Row | Compound | inhibition
18 | N#C/C(=C\c1cn[nH]c1-c1ccc(Cl)cc1)C(=O)NCc1ccccc1 | inactive
19 | N#Cc1c(NC(=O)C2CC2)sc2c1CCCCC2 | inactive
20 | C=CCc1c(C)nc(-c2ccccc2)nc1Nc1ccc(O)cc1 | inactive
21 | Cc1cccc(-c2nc(CS(=O)CC(=O)NC(C)CCc3ccccc3)c(C)o2)c1 (stereo not drawn) | inactive
22 | CCOc1ccc(C(=O)CCN2CCCCC2)cc1 | inactive
23 | O=C(/C=C/c1ccccc1Cl)c1ccccc(=O)c1O | 77.4% (active)
24 | CCOC(=O)N=Nc1c(O)n(Cc2ccccc2)c2ccccc12 | inactive
25 | Cc1ccc2c(=O)cc(C(=O)NCc3ccccc3)oc2c1C | inactive
26 | Cc1ccccc1Nc1nc(N)nc(CSc2nc3ccccc3s2)n1 | inactive
27 | COc1c(C)cc(Br)cc1C(=O)Nc1cccc(NC(=O)c2ccco2)c1 | inactive
28 | O=C1C=C(/C=C/C2C=CC=CC2)C[C@@H](c2ccc(Cl)cc2)C1 (stereo partly drawn) | inactive
29 | COc1ccc(C(=O)Nc2nc(-c3cccs3)cs2)cc1 | inactive
30 | O=C(Nc1ccc(O)c2c(=O)cc(-c3cccc(Cl)c3)oc12)c1ccccc1Cl | inactive
31 | COc1cc(/C=C2\SC(N3CCCCC3)=NC2=O)cc(OC)c1OC | inactive
32 | O=c1oc2cc(O)c(Cl)cc2c2ccccc12 | inactive
33 | COc1ccc(S(=O)(=O)N(C(=O)c2ccncc2)c2ccc3oc4c(c3c2)CCCC4)cc1 | inactive
